An excerpt weighted towards active compounds, which were near 2.9% of everything screened.
KKLEB tox: counter-screen for CF NF-kB inhibitors: cytotoxicity; KKLEB CF airway cells viability, ATPlite luminescence, overnight; stronger effect = lower value; cells stimulated with P. aeruginosa culture filtrate; activity change (cytotoxicity), % at 5 µM; 360,000 compounds, 0.36% hits;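 active = corrected activity change at or below -50% at 5 µM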
CF NFkB inh: inhibitors of cystic fibrosis induced NF-kB | AID 588850 | 360,000 compounds, 0.86% hits | KKLEB NF-kB-GFP reporter, PAF-induced, GFP fluorescence overnight | inhibition, % at 5 µM;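 active = at least 50% inhibition at 5 µM, scaled per plate between neutral and stimulator controls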;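 note: PAF is a Pseudomonas aeruginosa culture filtrate used as stimulus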
Shn3 3UTR inh: Schnurri-3 reporter inhibition in Clone20 osteoblasts. inhibition, % at 12.5 µM. Clone20 osteoblast Shn3 3'UTR firefly luciferase, 24 h. 360,000 compounds, 0.52% hits;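 active = mean inhibition of at least 75% with every replicate also reaching 75%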
TRPM1 prom inh: MITF TRPM1 promoter inhibition in SK-MEL-5 cells | SK-MEL-5 TRPM1 promoter luciferase, 24 h | inhibition, % at 12.5 µM | 330,000 compounds, 0.83% hits | AID 488899;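 active = mean inhibition across replicates of 60% or more, whatever share of single replicates reaches that level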
EBV LMP1 NFkB: inhibitors of Epstein-Barr LMP1-induced NF-kappaB reporter; inhibition, % at 12.5 µM; 350,000 compounds, 0.69% hits; LMP1-induced NF-kappaB luciferase reporter cells, luminescence; in the data active = inhibition above about 41%
Peg3 prom inh: Peg3 promoter activity inhibition; HeLa PEG-Prom luciferase reporter, luminescence, overnight; inhibition, % at 20 µM; 360,000 compounds, 1.7% hits;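 active = inhibition of at least 50% at 20 µM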
Large screens that a line does not name were inactive; ! = a repeat was not active.

CN(Cc1ccc(Cl)cc1)C(C(=O)NC1CCCCC1)c1ccnc2ccccc12 (stereo not drawn)	none (no result: TRPM1 prom inh, EBV LMP1 NFkB)
O=C(O)c1ccccc1C(=O)N1CCN(c2ncccn2)CC1	none
c1ccc(CNc2nc(NCc3ccccc3)c3ccccc3n2)cc1	Peg3 prom inh 104.5
O=C(NC(c1ccc(Cl)cc1)c1cnccn1)C1CCN(CCCc2ccccc2)CC1 (stereo not drawn)	none (no result: TRPM1 prom inh, EBV LMP1 NFkB)
COc1ccc(C(=O)N/N=C/c2cc(Br)ccc2O)cc1OC	Shn3 3UTR inh 91, TRPM1 prom inh 66
Cn1nnnc1Sc1ncnc2scc(-c3cc4ccccc4o3)c12	KKLEB tox -86, CF NFkB inh 83, TRPM1 prom inh 100, EBV LMP1 NFkB 62, Peg3 prom inh 100
C=CCSC1=NC(=O)/C(=C/c2cccs2)S1	Peg3 prom inh 53.2
COc1ccc(/C=C2/Sc3ccc(C(=O)NCCCN4CCOCC4)cc3NC2=O)cc1OC	Peg3 prom inh 88
C[C@H](CO)N1C[C@H](C)[C@H](CN(C)C(=O)c2ccccc2)Oc2cc(Br)ccc2S1(=O)=O	none (no result: TRPM1 prom inh)
C[C@H]1CN([C@@H](C)CO)C(=O)CCCn2nncc2CO[C@H]1CN(C)C(=O)NC1CCCCC1	none (no result: TRPM1 prom inh)
Cc1cc(C)n(CC(O)Cn2c3ccc(Cl)cc3c3cc(Cl)ccc32)c(=O)n1 (stereo not drawn)	none
COc1ccc(OCC(=O)c2c[nH]c3ccccc23)cc1	none
CC(C)(C)C(=O)Nc1ccc(Sc2ccc([N+](=O)[O-])cc2)cc1	none
N#Cc1cccc2c1-c1ccccc1/C2=N/NC(N)=O	Peg3 prom inh 52
CCOc1ccc2nc(N(CCN(C)C)C(=O)c3ccc4c(c3)CCCC4)sc2c1	none
Cc1ccc(/C=C2\SC(=S)N(CCCC(=O)Nc3cccnc3)C2=O)cc1	EBV LMP1 NFkB 72
CC1(C(=O)Nc2cccc(Oc3ccccc3)c2)CCN1C1Cc2ccccc2C1 (stereo not drawn)	none (no result: TRPM1 prom inh, EBV LMP1 NFkB)
Cc1c(NC(=O)c2cccc(NC(=O)COc3ccccc3C#N)c2)c(=O)n(-c2ccccc2)n1C	EBV LMP1 NFkB 54
CC1(C)Cc2c(c(N3CCOCC3)nc3sc(C(N)=O)c(N)c23)CO1	none
COCCCNC(=O)CSc1nc2cc3c(cc2c(=O)n1CCCC(=O)NCc1ccc(OC)cc1)OCO3	none
O=C(c1ccco1)N1CCC2CC1c1c(Cl)cccc12 (stereo not drawn)	none (no result: TRPM1 prom inh)
Cc1ccc(S(=O)(=O)n2c(N)nc3ccccc32)cc1	none
Cc1cc(N=Cc2c(O)ccc3cc(Br)ccc23)no1	EBV LMP1 NFkB 56
CC(C)(C)n1nnnc1C(c1ccc(C(F)(F)F)cc1)N(Cc1ccccc1)Cc1ccco1 (stereo not drawn)	Shn3 3UTR inh 87.5
Cc1ccc2oc(C(Cl)(Cl)Cl)cc(=O)c2c1	TRPM1 prom inh 67, Peg3 prom inh 63
CCOC(=O)c1c(N)n(CCOC(=O)c2cccs2)c2nc3ccccc3nc12	CF NFkB inh 50
CC1=CC(=O)C=C/C1=C(/c1ccc(O)cc1C)c1ccccc1S(=O)(=O)O	Peg3 prom inh 79
N#CCCN(Cc1ccccc1)C(CCc1ccccc1)C(=O)NC1CCCCC1 (stereo not drawn)	none (no result: TRPM1 prom inh, EBV LMP1 NFkB)
Cc1ccc(Nc2ccc(S(=O)(=O)N3CCOCC3)cc2[N+](=O)[O-])c(C)c1	none
O=C(C=Cc1ccccc1)c1c[nH]c2ccccc2c1=O	Peg3 prom inh 97
CCN1CCN(CCCNC(=O)c2ccc3c(c2)NC(=O)c2ccccc2S3)CC1	none (no result: TRPM1 prom inh)
C=C(C)CN(CC)c1nc(N)c2c(N)nc3c(c2c1C#N)CC(=O)N3C12CC3CC(CC(C3)C1)C2	none
C[C@@H]1CN([C@@H](C)CO)S(=O)(=O)c2ccc(Br)cc2O[C@@H]1CN(C)C(=O)NC1CCCCC1	none (no result: TRPM1 prom inh)
CC(C)(C)c1ccc(/C=N/Nc2cccc(C(=O)O)c2)cc1	TRPM1 prom inh 61, EBV LMP1 NFkB 72
CC1(C(=O)NCc2ccc3c(c2)OCO3)CCN1Cc1csc2ccccc12 (stereo not drawn)	none (no result: TRPM1 prom inh, EBV LMP1 NFkB)
CCCC(=O)Nc1ccc2oc(-c3ccncc3)nc2c1	none
COC(=O)C1=NNC(C(=O)OC)C1c1ccccc1 (stereo not drawn)	EBV LMP1 NFkB 84
COC(=O)c1ccc(CNCC(O)COc2ccc(-c3ccccc3)cc2)cc1 (stereo not drawn)	none
COc1ccc(NC(=O)COC(=O)C2CCCN2C(=O)OC(C)(C)C)cc1Cl (stereo not drawn)	none (no result: TRPM1 prom inh)
CC(=O)N1c2ccccc2Oc2cc3ccccc3cc21	none
Cc1ccc(S(=O)(=O)Nc2ccc(O)c(Sc3ncn[nH]3)c2)cc1	none
CCOC(=O)CN1CC(C)(C)N(CC(=O)OCC)CC1(C)C	none
COC(=O)c1ccc(/C=C/C(=O)c2ccc(OC)c(OC)c2)cc1	none
O=C(COC(=O)CN1C(=O)c2ccccc2C1=O)Nc1ccccc1C(F)(F)F	none (no result: TRPM1 prom inh)
Oc1c(Cl)cc(Cl)cc1C1=NNC(c2ccc(Cl)cc2)C1 (stereo not drawn)	EBV LMP1 NFkB 49
N#C/C(=C(/O)COC(=O)CSc1ccc(Cl)cc1)c1nc2ccccc2[nH]1	Peg3 prom inh 75
Cc1nonc1OCCNc1ccc([N+](=O)[O-])cc1[N+](=O)[O-]	Peg3 prom inh 65
CC(=O)Nc1ccc(NC(=O)COC(=O)Cn2cnc3ccccc32)cc1	none
CC[N+](CC)(CC)CCOc1cccc(OCC[N+](CC)(CC)CC)c1OCC[N+](CC)(CC)CC	none
CC(C)c1cccc(-c2ccc3c(c2)S(=O)(=O)c2cccc(C(=O)NCc4ccccc4Cl)c2C3=O)c1	TRPM1 prom inh 82, Peg3 prom inh 51
O=C1c2ccccc2C(=O)c2cc(N3CCCCC3)ccc21	KKLEB tox -63.2, EBV LMP1 NFkB 44.8
COC(=O)[C@H](C)NC(=O)Nc1cccc(C)c1	EBV LMP1 NFkB 49
CCCn1c(N)c(C(=O)CSc2nc3ccccc3c(=O)n2Cc2ccccc2)c(=O)[nH]c1=O	none
Oc1[nH]c2ccccc2c1N=Nc1ccccn1	none
COc1cc(/C=C2/C(=O)c3cccc([N+](=O)[O-])c3C2=O)c(Br)cc1O	Peg3 prom inh 109.6
Oc1c(N=Nc2ccccn2)ccc2ccccc12	EBV LMP1 NFkB 48.3
CCOc1ccc2c(C)c(Cl)c(=O)oc2c1	EBV LMP1 NFkB 64
CNS(=O)(=O)c1cccc(C(=O)OCC(=O)c2ccc[nH]2)c1	none
